Measured values taken from PubChem BioAssay (NCATS).
Several values for one entry are separate records, joined by “and”; a condition that tells them apart may be missing. Equal values may be shown once. Inconclusive results are not listed. Entries that show only a call come without a potency. A number with no mark means an inactive call. Activity calls are given as the source filed them. Calls follow the shape of the dose curve; as a rule, active = well fitted curve in the direction sought with a large enough effect; inconclusive = small, poorly fitted or top-dose-only effect, or another doubt; inactive = no such curve, though single readings can be large; an effect the other way counts as inactive or inconclusive.

Key:
[1] = target: Cellular tumor antigen p53 (Homo sapiens) (UniProt P04637); assay: Primary qHTS for small molecule compounds that upregulate eGFP-tagged delta133p53alpha (in N-terminal) cells. (AID 2060322); details: NCI-H358 eGFP-delta133p53alpha fluorescence, 24 h; activation: hits give high values; also: nearly all actives have a fitted effect of over 75% in size; also: potency is read from the fitted curve at half-maximal effect; as to activation: series mostly up to about 56 µM
How it was run: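 NCI-H358 cells pre-induced 24 h with 10 ng/ml doxycycline to express N-terminal eGFP-delta133p53alpha, then dosed 24 h at 37C without doxycycline; fixed, Hoechst-stained, GFP intensity by laser scanning cytometry, normalized to DMSO (0%) and 57.5 uM 5-azacytidine (100%).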

[2] = target: Aldehyde dehydrogenase, mitochondrial (Homo sapiens) (UniProt P05091); assay: qHTS for Inhibitors of the Aldehyde Dehydrogenase Family (ALDH2) Primary screen (AID 2061308); also: nearly all actives have a fitted effect of over 55% in size
[3] = target: Retinaldehyde dehydrogenase 3 (Homo sapiens) (UniProt P47895); assay: qHTS for Inhibitors of the Aldehyde Dehydrogenase Family (ALDH1A3) Primary screen (AID 2061315)

Sequence of Cellular tumor antigen p53 (Homo sapiens) (P04637 whole entry, looked up): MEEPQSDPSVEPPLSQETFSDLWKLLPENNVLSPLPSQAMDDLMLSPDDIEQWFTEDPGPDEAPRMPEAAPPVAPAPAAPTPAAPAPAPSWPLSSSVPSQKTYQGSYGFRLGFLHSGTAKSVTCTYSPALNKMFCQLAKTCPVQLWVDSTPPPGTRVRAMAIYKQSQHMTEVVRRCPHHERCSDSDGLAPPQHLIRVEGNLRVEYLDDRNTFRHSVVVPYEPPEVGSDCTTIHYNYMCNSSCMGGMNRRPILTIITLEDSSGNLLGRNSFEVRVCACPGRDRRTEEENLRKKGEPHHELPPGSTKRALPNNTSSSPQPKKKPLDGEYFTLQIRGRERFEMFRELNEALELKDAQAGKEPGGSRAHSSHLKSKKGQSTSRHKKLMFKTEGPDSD

O=C(O)CCCCCC[C@H]1C(=O)NC(=O)N1CC[C@@H](O)C1CCCCC1
activation [1]: -1.67% | Potency [2]: inactive | Potency [3]: inactive

COc1cc(O)c2c(c1)C1=CC(O)C(O)CC1(C)OC2=O (stereo unspecified)
activation [1]: 2.29% | Potency [2]: inactive | Potency [3]: inactive

CC(=O)c1c(O)cc2c(c1C)C(=O)CC(O)C2 (stereo unspecified)
activation [1]: -14.5% | Potency [2]: inactive | Potency [3]: inactive

Cc1cc(O)cc2c1O[C@](C)(CCC[C@H](C)CCC[C@H](C)CCCC(C)C)CC2
activation [1]: -16.4% | Potency [2]: inactive | Potency [3]: inactive

Cc1cc2nc(NCCCO)n(CC(=O)c3cc(C(C)(C)C)c(O)c(C(C)(C)C)c3)c2cc1C
activation [1]: 5% | Potency [2]: inactive | Potency [3]: inactive

COC(=O)C1=CO[C@@H](O[C@@H]2O[C@H](CO[C@@H]3O[C@H](CO)[C@@H](O)[C@H](O)[C@H]3O)[C@@H](O)[C@H](O)[C@H]2O)[C@@H]2C(CO)=CC[C@H]12
activation [1]: 8.4% | Potency [2]: inactive | Potency [3]: inactive

CC1=CC(=O)CC(C)(CO[C@@H]2O[C@H](CO)[C@@H](O)[C@H](O)[C@H]2O)C1(O)/C=C/C(C)=C/C(=O)O (stereo partly specified)
activation [1]: 0.893% | Potency [2]: inactive | Potency [3]: inactive

O=C1CCC(=O)N(O)CCCCCNC(=O)CCC(=O)N(O)CCOCCNC(=O)CCC(=O)N(O)CCCCCN1
activation [1]: -16.8% | Potency [2]: inactive | Potency [3]: inactive

O=C(/C=C/c1ccc(O)cc1)N[C@@H](Cc1ccc(O)cc1)C(=O)O
activation [1]: 2.29% | Potency [2]: inactive | Potency [3]: inactive

CC(C)S(=O)(=O)NC[C@@H]1CC(c2ccc(N3CCCC3)c(F)c2)=NO1
activation [1]: 0.333% | Potency [2]: inactive | Potency [3]: inactive

CC#C[C@@H](CC(=O)O)c1ccc(OCc2ccc(CN3CCC4(C=Cc5ccccc54)CC3)s2)cc1
activation [1]: 4.46% | Potency [2]: inactive | Potency [3]: inactive

C[C@H]1[C@@H](O)[C@H](O)C2[C@]3(C)C([C@@H](O)[C@H]4OC(=O)[C@@H]1[C@@]24C)[C@](C)(O)C=C[C@H]3O[C@@H]1O[C@H](CO)[C@@H](O)[C@H](O)[C@H]1O (stereo partly specified)
activation [1]: 0.893% | Potency [2]: inactive | Potency [3]: inactive

Nc1nonc1C(=Nc1ccc(F)c(Cl)c1)NO
activation [1]: -6.33% | Potency [2]: inactive | Potency [3]: inactive

CNC(=O)c1ccccc1Sc1ccc2c(/C=C/c3ccccn3)n[nH]c2c1
activation [1]: -18.6% and -9.82% | Potency [2]: inactive | Potency [3]: inactive

Cc1ccc(C)c(NS(=O)(=O)c2cc(C(=O)Nc3ccccc3-c3ccccc3)ccc2C)c1
activation [1]: 1.67% | Potency [2]: inactive | Potency [3]: inactive

Cc1cc2c(F)c(Oc3ncnn4cc(OCC(C)O)c(C)c34)ccc2[nH]1 (stereo unspecified)
activation [1]: -26.8% | Potency [2]: inactive | Potency [3]: inactive

CC1(C)CC[C@]2(C(=O)O)CC[C@]3(C)C(=CCC4[C@@]5(C)C(=O)C[C@H](O)[C@@](C)(CO)C5CC[C@]43C)[C@@H]2C1 (stereo partly specified)
activation [1]: -11.5% | Potency [2]: inactive | Potency [3]: inactive

C=C1CC23CC(=O)C4C(CO)(CO)CCCC4(C)C2CCC1C3 (stereo unspecified)
activation [1]: -3.05% | Potency [2]: inactive | Potency [3]: inactive

C[C@@H]1C[C@H](C)CN(CCC(=O)Nc2ccc(Br)cc2)C1
activation [1]: 13.4% | Potency [2]: inactive | Potency [3]: inactive

C=C1CC[C@@H]2[C@](C)(CC[C@H](O)[C@@]2(C)CCC=C(C)C)[C@@H]1Cc1c[nH]c2ccccc12
activation [1]: -21.4% | Potency [2]: inactive | Potency [3]: inactive

C=C1C(OC(C)=O)CCC2(C)CC3(OC)OC(=O)C(C)=C3CC12 (stereo unspecified)
activation [1]: 17.9% | Potency [2]: inactive | Potency [3]: inactive

CC1OC(OC2C(OC3C(O[C@H]4CC[C@@]5(C)C(CC[C@]6(C)C5C(=O)CC5=C7CC(C)(C)CC(O)[C@]7(C)CC[C@]56C)C4(C)C)OC(C(=O)O)C(O)C3O)OCC(O)C2O)C(O)C(O)C1O (stereo partly specified)
activation [1]: -11.5% | Potency [2]: inactive | Potency [3]: inactive

CC(C)=C1C[C@@]2(C)C(=CC1=O)CC[C@@H](OC(=O)/C(C)=C/CO)[C@@H]2C
activation [1]: 5.34% | Potency [2]: inactive | Potency [3]: inactive

C/C=C(/C)C(=O)OC1CC(C)(C)CC2C3=CCC4C5(C)CCC(OC6OC(C)C(OC7OC(C(=O)O)C(O)C(OC8OC(CO)C(O)C(O)C8OC8OC(CO)C(O)C(O)C8O)C7O)C(O)C6O)C(C)(C)C5CCC4(C)C3(C)C(OC(=O)/C=C/C=C/C=C/CCC)C(OC(C)=O)C12CO (stereo unspecified)
activation [1]: 14.5% | activity change, negative = inhibition [2]: 6.9% [at 11.2 µM] | activity change, negative = inhibition [3]: 9.07% [at 11.2 µM]

O=C(NOC[C@H](O)CO)c1ccc(F)c(F)c1Nc1ccc(I)cc1F
activation [1]: 8.59% | Potency [2]: inactive | Potency [3]: inactive

OC[C@H]1O[C@@H](Oc2ccc3c(c2)OC[C@H]2c4cc5c(cc4O[C@@H]32)OCO5)[C@H](O)[C@@H](O)[C@@H]1O
activation [1]: -13.7% | Potency [2]: inactive | Potency [3]: inactive

O=C(O)Cc1cn([C@@H]2OC[C@@H](O[C@@H]3O[C@H](CO)[C@@H](O)[C@H](O)[C@H]3O)[C@H](O)[C@H]2O[C@@H]2O[C@H](CO)[C@@H](O)[C@H](O)[C@H]2O)c2ccccc12
activation [1]: -7.63% | Potency [2]: inactive | Potency [3]: inactive

C/C=C(\C)C(=O)OCC1OC(OC2OC(COC(=O)/C(C)=C/C)C(OC3OC(CO)C(OC(=O)/C(C)=C/C)C(OC(=O)/C(C)=C/C)C3O)C(O)C2O)C(O)C(O)C1OC1OC(CO)C(OC(=O)/C(C)=C/C)C(OC(=O)/C(C)=C/C)C1O (stereo unspecified)
activation [1]: -19.8% | Potency [2]: inactive | Potency [3]: inactive

C1CCN2CC3C[C@@H](CN4CCCC[C@@H]34)[C@H]2C1
activation [1]: -23.2% | Potency [2]: inactive | Potency [3]: inactive

CC1=CC[C@]2(C(=O)O[C@@H]3O[C@H](CO[C@@H]4O[C@H](CO)[C@@H](O[C@@H]5O[C@@H](C)[C@H](O)[C@@H](O)[C@H]5O)[C@H](O)[C@H]4O)[C@@H](O)[C@H](O)[C@H]3O)CC[C@]3(C)C(CCC4[C@@]5(C)C[C@@H](O)[C@H](O)[C@@](C)(CO)C5CC[C@]43C)C2C1C (stereo partly specified)
activation [1]: -13% | Potency [2]: inactive | Potency [3]: inactive

N#Cc1ccc(Nc2nc(-c3ccc(O)cc3O)cs2)cc1C(F)(F)F
Potency [1]: 26.9 µM (active) | Potency [2]: inactive | Potency [3]: inactive

O=C(Nc1ccc(N(Cc2ccsc2)C(=O)Cn2nnc3ccccc32)cc1)C1CC1
activation [1]: 11.6% | Potency [2]: inactive | Potency [3]: inactive

CC1(O)CCCC2(C)C1CCC13CC(CO)C(CCC12)C3 (stereo unspecified)
activation [1]: 0% | Potency [2]: inactive | Potency [3]: inactive

CC1[C@@H](O)[C@@H](O)C2[C@]3(C)C(C[C@H]4OC(=O)[C@H](O)[C@]1(O)[C@@]24C)C(C)(O)C[C@H](O)[C@H]3O (stereo partly specified)
activation [1]: -16% | Potency [2]: inactive | Potency [3]: inactive

CC1CCC2(C(=O)OC3OC(CO)C(O)C(O)C3O)CCC3(C)C(=CCC4C5(C)CC(O)C(O)C(C)(C(=O)O)C5CCC43C)C2C1(C)O (stereo unspecified)
activation [1]: -18.3% | Potency [2]: inactive | Potency [3]: inactive

C[C@]1(OC(=O)/C=C/c2ccc(O)cc2)C[C@@H](O)[C@]2(O)C=CO[C@@H](O[C@@H]3O[C@H](CO)[C@@H](O)[C@H](O)[C@H]3O)C12 (stereo partly specified)
activation [1]: 3.57% | Potency [2]: inactive | Potency [3]: inactive

NC1Nc2ccccc2C1(N)CC1NC(=O)C(Cc2ccccc2)NC(=O)C(Cc2ccccc2)NC1=O (stereo unspecified)
activation [1]: -3.05% | Potency [2]: inactive | Potency [3]: inactive

CC1=C(C)C(=O)OC(C(C)C2CCC3C4C5OC5C5(O)CC(OC6OC(CO)C(OC7OC(C)C(O)C(O)C7O)C(O)C6O)CC(O)C5(C)C4CCC23C)C1 (stereo unspecified)
activation [1]: 3.57% | Potency [2]: inactive | Potency [3]: inactive

O=C(O)CCc1cc2ccoc2cc1O[C@@H]1O[C@H](CO)[C@@H](O)[C@H](O)[C@H]1O
activation [1]: 6.11% | Potency [2]: inactive | Potency [3]: inactive

C/C=C/C=C/C(=O)OC1CC/C=C/C(O)C(O)C(CCC)OC1=O (stereo unspecified)
activation [1]: -12.2% | Potency [2]: inactive | Potency [3]: inactive

CC(C)C1=CCC(C)(O)C(OC2OC(CO)C(O)C(O)C2O)C1 (stereo unspecified)
activation [1]: -17.6% | Potency [2]: inactive | Potency [3]: inactive

C[C@]12CCC[C@](C)(C(=O)O)C1CCC13C=C(CO)C(CCC12)C3 (stereo partly specified)
activation [1]: -24.4% | Potency [2]: inactive | Potency [3]: inactive

O=C(O)/C=C/c1ccc(O)c(O[C@@H]2O[C@H](CO)[C@@H](O)[C@H](O)[C@H]2O)c1
activation [1]: 16% | Potency [2]: inactive | Potency [3]: inactive

CCNC(=O)Nc1ccc(-c2nc3c(c(N4CCOCC4C)n2)CCN(C2COC2)C3)cc1 (stereo unspecified)
activation [1]: 12.4% | Potency [2]: inactive | Potency [3]: inactive

CC1(C)[C@@H](O)CC[C@]2(C)[C@H]3CC=C4[C@@H]5C[C@](C)(C(=O)O)CC[C@]5(C)CC[C@@]4(C)[C@]3(C)CC[C@@H]12
activation [1]: 7% | Potency [2]: inactive | Potency [3]: inactive

CC1(CCC(=O)O)C(=O)C=CC23CC4CC(OC4(C)C2O)C13 (stereo unspecified)
activation [1]: 6.87% | Potency [2]: inactive | Potency [3]: inactive

C=CC(C)(O)CC/C=C(\C)COC1O[C@H](CO)[C@@H](O)[C@H](O)[C@H]1O (stereo partly specified)
activation [1]: -14.5% | Potency [2]: inactive | Potency [3]: inactive

C=C(CCO)C(=O)OCC1OCC(OC(=O)C(=C)CCO[C@@H]2O[C@H](COC(=O)C(=C)CCO[C@@H]3O[C@H](CO)[C@@H](O)[C@H](O)[C@H]3O)[C@@H](O)[C@H](O)[C@H]2O)C(O)C1O (stereo partly specified)
activation [1]: 11.5% | Potency [2]: inactive | Potency [3]: inactive

CCCCc1ccc(NS(=O)(=O)c2ccc(F)cc2)cc1
activation [1]: -9.55% | Potency [2]: inactive | Potency [3]: inactive

C/C=C/C=C/C=C/C(=O)O[C@@H]1C=C(CO)C(O)(C(=O)O)[C@@]2(C)CCCC(C)(C)[C@H]12 (stereo partly specified)
activation [1]: -9.92% | Potency [2]: inactive | Potency [3]: inactive

Cc1nc2sc(C(=O)NCc3ccncc3)c(N)c2c(C)c1Cl
activation [1]: 11% | Potency [2]: inactive | Potency [3]: inactive

Cc1nc2ccc(Oc3ccc(F)cc3)cc2c(=O)n1C[C@H]1CCCN(C(C)C)C1
activation [1]: -12.4% | Potency [2]: inactive | Potency [3]: inactive
